# Results reported in PubChem BioAssay (Tox21).
# Where “and” joins values, the source holds several entries; their conditions need not be identical. Equal entries are not always repeated. Inconclusive results are not listed. A call without a number means that no potency is given here. Some structures have more than one record in an assay (separate samples or runs), and their calls can disagree. Calls of active or inactive are those of the source. Calls follow the shape of the dose curve; as a rule, active = well fitted curve in the direction sought with a large enough effect in the repeat runs; inconclusive = weak or mixed curves; inactive = no such curve, though single readings can be large; an effect the other way counts as inactive or inconclusive.
# Assays:
# [1] = A CellTox Green Cytotoxicity Assay to monitor cytotoxicity in HEK293 cells - 40 hour (AID 1224871); also: nearly all actives have a fitted effect of over 45% in size; also: potency is read from the fitted curve at half-maximal effect
# Method in brief: (§1)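 Each value comes from one timepoint of a single continuous run in which HEK293 cells with CellTox Green were exposed to compound for up to 40 h at 37 C, dye fluorescence rising with cell death.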
# [2] = qHTS RealTime-Glo MT Cell Viability Assay in HEK293 cells - 16 hour (AID 1224872); also: nearly all actives have a fitted effect of over 50% in size; also: potency is read from the fitted curve at half-maximal effect
# Method in brief: (§2)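 Assay medium contained NanoLuc luciferase plus cell-permeant prosubstrate, added with HEK293 cells at 600 cells/well. After 5 h at 37 C/5% CO2 compounds were added; plates stayed at 37 C for 40 h with serial luminescence reads.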
# [3] = qHTS RealTime-Glo MT Cell Viability Assay in HepG2 cells - 8 hour (AID 1224873); also: nearly all actives have a fitted effect of over 55% in size
# Method in brief: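 HepG2 cells mixed with RealTime-Glo MT reagents (NanoLuc plus cell-permeant prosubstrate) were seeded at 600 cells/well, incubated 5 h at 37 C/5% CO2, then pinned with compounds in DMSO; nonlytic luminescence tracked viability during 40 h treatment.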
# [4] = qHTS RealTime-Glo MT Cell Viability Assay in HEK293 cells - 40 hour (AID 1224874); details: RealTime-Glo luminescence; max response: stronger effect = lower value; also: nearly all actives have a fitted effect of over 50% in size; also: potency is read from the fitted curve at half-maximal effect
# Method in brief: (§3)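 qHTS format; HEK293 cells with NanoLuc/prosubstrate reagent, 37 C/5% CO2 for 5 h pre-dosing; compounds 23 nL in DMSO; luminescence at each time point reflects viable cells.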
# [5] = A CellTox Green Cytotoxicity Assay to monitor cytotoxicity in HEK293 cells - 24 hour (AID 1224875); also: series mostly up to about 77 µM; nearly all actives have a fitted effect of over 45% in size
# Method in brief: as §1
# [6] = A CellTox Green Cytotoxicity Assay to monitor cytotoxicity in HepG2 cells - 16 hour (AID 1224876); also: nearly all actives have a fitted effect of over 45% in size
# Method in brief: (§4)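 Continuous culture of HepG2 cells with a membrane-impermeant DNA dye; rising fluorescence marks dead cells. Compound exposure lasted up to 40 h at 37 C, with reads every 8 h from 0 h.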
# [7] = qHTS RealTime-Glo MT Cell Viability Assay in HepG2 cells - 32 hour (AID 1224877); also: nearly all actives have a fitted effect of over 55% in size
# Method in brief: (§5)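 qHTS, HepG2, 600 cells/well, RealTime-Glo (NanoLuc + prosubstrate) added with cells; 5 h preincubation; DMSO compound addition; 37 C; luminescence at 0/8/16/24/32/40 h.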
# [8] = A CellTox Green Cytotoxicity Assay to monitor cytotoxicity in HepG2 cells - 40 hour (AID 1224879); also: nearly all actives have a fitted effect of over 40% in size
# Method in brief: as §4
# [9] = qHTS RealTime-Glo MT Cell Viability Assay in HEK293 cells - 0 hour (AID 1224880); also: top concentration of the series differs between compounds; nearly all actives have a fitted effect of over 45% in size
# Method in brief: as §3
# [10] = A CellTox Green Cytotoxicity Assay to monitor cytotoxicity in HEK293 cells - 32 hour (AID 1224881); also: nearly all actives have a fitted effect of over 40% in size; also: potency is read from the fitted curve at half-maximal effect
# Method in brief: as §1
# [11] = A CellTox Green Cytotoxicity Assay to monitor cytotoxicity in HepG2 cells - 0 hour (AID 1224882); also: nearly all actives have a fitted effect of over 35% in size
# Method in brief: as §4
# [12] = A CellTox Green Cytotoxicity Assay to monitor cytotoxicity in HepG2 cells - 32 hour (AID 1224883); also: nearly all actives have a fitted effect of over 50% in size
# Method in brief: as §4
# [13] = A CellTox Green Cytotoxicity Assay to monitor cytotoxicity in HEK293 cells - 8 hour (AID 1224884); also: nearly all actives have a fitted effect of over 35% in size
# Method in brief: as §1
# [14] = qHTS RealTime-Glo MT Cell Viability Assay in HepG2 cells - 16 hour (AID 1224885); also: nearly all actives have a fitted effect of over 50% in size; also: potency is read from the fitted curve at half-maximal effect
# Method in brief: as §5
# [15] = qHTS RealTime-Glo MT Cell Viability Assay in HEK293 cells - 24 hour (AID 1224886); also: nearly all actives have a fitted effect of over 50% in size; also: potency is read from the fitted curve at half-maximal effect
# Method in brief: as §2
# [16] = qHTS RealTime-Glo MT Cell Viability Assay in HEK293 cells - 8 hour (AID 1224887); also: nearly all actives have a fitted effect of over 50% in size; also: potency is read from the fitted curve at half-maximal effect
# Method in brief: as §3
# [17] = A CellTox Green Cytotoxicity Assay to monitor cytotoxicity in HEK293 cells - 16 hour (AID 1224888); also: nearly all actives have a fitted effect of over 35% in size
# Method in brief: as §1
# [18] = qHTS RealTime-Glo MT Cell Viability Assay in HepG2 cells - 0 hour (AID 1224889); also: nearly all actives have a fitted effect of over 50% in size
# Method in brief: as §5
# [19] = A CellTox Green Cytotoxicity Assay to monitor cytotoxicity in HepG2 cells - 8 hour (AID 1224890); also: nearly all actives have a fitted effect of over 45% in size
# Method in brief: as §4
# [20] = A CellTox Green Cytotoxicity Assay to monitor cytotoxicity in HepG2 cells - 24 hour (AID 1224878); also: nearly all actives have a fitted effect of over 45% in size
# Method in brief: as §4
smiles,measurement,setting,value
NC(N)=NC(N)=NCCc1ccccc1,Potency,[1],inactive
same,Potency,[2],inactive
same,outcome,[3],inactive
same,Potency,[4],6.16 µM (active)
same,Potency,[5],inactive
same,Potency,[6],inactive
same,outcome,[7],inactive
same,Potency,[8],inactive
same,Potency,[9],inactive
same,Potency,[10],inactive
same,Potency,[11],inactive
same,Potency,[12],inactive
same,Potency,[13],inactive
same,Potency,[14],inactive
same,Potency,[15],inactive
same,Potency,[16],inactive
same,Potency,[17],inactive
same,Potency,[18],inactive
same,Potency,[19],inactive
COc1ccccc1NC(=O)CC(C)=O,Potency,[1],inactive
same,Potency,[2],inactive
same,outcome,[3],inactive
same,max response,[4],-0.191% (inactive) and 6.19% (inactive)
same,Potency,[5],inactive
same,Potency,[6],inactive
same,Potency,[20],inactive
same,Potency,[8],inactive
same,Potency,[9],inactive
same,Potency,[10],inactive
same,Potency,[11],inactive
same,Potency,[12],inactive
same,Potency,[13],inactive
same,Potency,[14],inactive
same,Potency,[15],inactive
same,Potency,[16],inactive
same,Potency,[18],inactive
same,Potency,[19],inactive
CC1=NN(c2ccccc2)C(=O)C1,Potency,[1],inactive
same,Potency,[2],inactive
same,outcome,[3],inactive
same,max response,[4],-0.0619% (inactive) and 3.79% (inactive) and -1.74% (inactive)
same,Potency,[5],inactive
same,Potency,[6],inactive
same,outcome,[7],inactive
same,Potency,[8],inactive
same,Potency,[9],inactive
same,Potency,[10],inactive
same,Potency,[11],inactive
same,Potency,[12],inactive
same,Potency,[13],inactive
same,Potency,[14],inactive
same,Potency,[15],inactive
same,Potency,[16],inactive
same,Potency,[17],inactive
same,Potency,[18],inactive
same,Potency,[19],inactive
O=C(OCc1ccccc1)c1ccccc1,Potency,[1],43.8 µM (active) and inactive
same,Potency,[2],inactive
same,outcome,[3],inactive
same,max response,[4],-12% (inactive) and 0.176% (inactive) and 2.06% (inactive)
same,Potency,[5],inactive
same,Potency,[6],inactive
same,Potency,[20],inactive
same,Potency,[9],inactive
same,Potency,[10],43.8 µM (active) and inactive
same,Potency,[11],inactive
same,Potency,[12],inactive
same,Potency,[13],inactive
same,Potency,[14],inactive
same,Potency,[15],inactive
same,Potency,[16],inactive
same,Potency,[18],inactive
same,Potency,[19],inactive
Cc1cccc(C)c1O,Potency,[1],inactive
same,Potency,[2],inactive
same,outcome,[3],inactive
same,max response,[4],9.86% (inactive) and 0.971% (inactive)
same,Potency,[5],inactive
same,Potency,[6],inactive
same,Potency,[9],inactive
same,Potency,[10],inactive
same,Potency,[11],inactive
same,Potency,[12],inactive
same,Potency,[13],inactive
same,Potency,[14],inactive
same,Potency,[15],inactive
same,Potency,[16],inactive
same,Potency,[17],inactive
same,Potency,[18],inactive
same,Potency,[19],inactive
CCCCCCCCCCCCCCCCCC(=O)OCC(O)CO (centres undefined),Potency,[1],inactive
same,Potency,[2],inactive
same,outcome,[3],inactive
same,max response,[4],10.4% (inactive) and 6.82% (inactive) and 1.48% (inactive)
same,Potency,[5],inactive
same,Potency,[6],inactive
same,Potency,[8],inactive
same,Potency,[9],inactive
same,Potency,[10],inactive
same,Potency,[11],inactive
same,Potency,[12],inactive
same,Potency,[13],inactive
same,Potency,[14],inactive
same,Potency,[15],inactive
same,Potency,[16],inactive
same,Potency,[18],inactive
same,Potency,[19],inactive
CN(C)C=O,Potency,[1],inactive
same,Potency,[2],inactive
same,outcome,[3],inactive
same,max response,[4],2.24% (inactive) and 2.36% (inactive)
same,Potency,[5],inactive
same,Potency,[6],inactive
same,Potency,[9],inactive
same,Potency,[10],inactive
same,Potency,[11],inactive
same,Potency,[12],inactive
same,Potency,[13],inactive
same,Potency,[14],inactive
same,Potency,[15],inactive
same,Potency,[16],inactive
same,Potency,[17],inactive
same,Potency,[18],inactive
same,Potency,[19],inactive
O=c1c(-c2ccc(O)cc2)coc2cc(O)cc(O)c12,Potency,[1],inactive
same,Potency,[2],21.9 µM (active)
same,outcome,[3],inactive
same,Potency,[4],19.2 µM (active) and 19.5 µM (active)
same,Potency,[5],inactive
same,Potency,[6],inactive
same,Potency,[20],inactive
same,Potency,[8],inactive
same,Potency,[9],inactive
same,Potency,[10],inactive
same,Potency,[11],inactive
same,Potency,[12],inactive
same,Potency,[13],inactive
same,Potency,[14],inactive
same,Potency,[15],24.5 µM (active)
same,Potency,[18],inactive
same,Potency,[19],inactive
CN/C(=C\[N+](=O)[O-])NCCSCc1ccc(CN(C)C)o1,Potency,[1],inactive
same,Potency,[2],inactive
same,outcome,[3],inactive
same,max response,[4],4.86% (inactive) and 0.756% (inactive)
same,Potency,[5],inactive
same,Potency,[6],inactive
same,Potency,[20],inactive
same,Potency,[8],inactive
same,Potency,[9],inactive
same,Potency,[10],inactive
same,Potency,[11],inactive
same,Potency,[12],inactive
same,Potency,[13],inactive
same,Potency,[14],inactive
same,Potency,[15],inactive
same,Potency,[16],inactive
same,Potency,[18],inactive
same,Potency,[19],inactive
C[C@]12CC[C@@H]3c4ccc(O)cc4CC[C@H]3[C@@H]1CCC2=O,Potency,[1],49 µM (active) and inactive
same,Potency,[2],inactive
same,outcome,[3],inactive
same,Potency,[5],inactive
same,Potency,[6],inactive
same,outcome,[7],inactive
same,Potency,[20],inactive
same,Potency,[9],inactive
same,Potency,[10],49 µM (active) and inactive
same,Potency,[11],inactive
same,Potency,[12],inactive
same,Potency,[13],inactive
same,Potency,[14],inactive
same,Potency,[15],inactive
same,Potency,[16],inactive
same,Potency,[17],inactive
same,Potency,[18],inactive
same,Potency,[19],inactive
CO[C@H]1C=CO[C@@]2(C)Oc3c(C)c(O)c4c(O)c(c(/C=N/N5CCN(C)CC5)c(O)c4c3C2=O)NC(=O)/C(C)=C\C=C[C@H](C)[C@H](O)[C@@H](C)[C@@H](O)[C@@H](C)[C@H](OC(C)=O)[C@@H]1C,Potency,[1],inactive
same,Potency,[2],6.96 µM (active) and 2.21 µM (active) and 21.3 µM (active)
same,Potency,[4],22 µM (active) and 15.7 µM (active)
same,Potency,[5],inactive
same,Potency,[6],inactive
same,Potency,[20],inactive
same,Potency,[9],inactive
same,Potency,[10],inactive
same,Potency,[11],inactive
same,Potency,[12],inactive
same,Potency,[13],inactive
same,Potency,[14],12.4 µM (active)
same,Potency,[15],12.4 µM (active) and 4.42 µM (active) and 21.3 µM (active)
same,Potency,[16],2.77 µM (active) and 988 nM (active) and 10.7 µM (active)
same,Potency,[17],inactive
same,Potency,[18],inactive
same,Potency,[19],inactive
